How the values were obtained:
Experiment in all cases: PBM binding z-score (relative to random genomic background probes); higher = stronger binding; sequences stand for … in GC…GCGATTGACAGCGTAGAATGAAGG
[1] = tested on: FXR:RXRa (NR concentration 270 nM, RXRa partner concentration 90 nM)
Summary of the method: (§1)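 Each nuclear receptor dimer, without ligand, was incubated for 1 h on custom Agilent 4×180K protein-binding microarrays. Binding was detected with antibodies against each partner (one per run), and scanned fluorescence was regression-normalized. The binding z-scores are referenced to random human genomic background probes.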

[2] = tested on: LXRa:RXRa (NR concentration 270 nM, RXRa partner concentration 90 nM)
Summary of the method: as §1

[3] = tested on: LXRa homodimer (NR concentration 270 nM)
Summary of the method: as §1

[4] = tested on: LXRb:RXRa (NR concentration 270 nM, RXRa partner concentration 90 nM)
Summary of the method: as §1

[5] = tested on: LXRb homodimer (NR concentration 270 nM)
Summary of the method: as §1

[6] = tested on: PPARa:RXRa (NR concentration 270 nM, RXRa partner concentration 90 nM)
Summary of the method: as §1

[7] = tested on: PPARg:RXRa (NR concentration 180 nM, RXRa partner concentration 90 nM)
Summary of the method: as §1

[8] = tested on: PPARg:RXRa 270nM:90nM, anti-RXR (NR concentration 270 nM, RXRa partner concentration 90 nM)
Summary of the method: as §1

[9] = tested on: PPARg:RXRa 30nM:10nM, anti-RXR (NR concentration 30 nM, RXRa partner concentration 10 nM)
Summary of the method: as §1

[10] = tested on: PPARg:RXRa 90nM:30nM, anti-RXR (NR concentration 90 nM, RXRa partner concentration 30 nM)
Summary of the method: as §1

[11] = tested on: PPARg:RXRa DBDmut IVT, anti-RXR (DBD mutation: RXRa K156A/R161A, NR concentration 270 nM, RXRa partner concentration 90 nM)
Summary of the method: as §1

[12] = tested on: PPARg:RXRa IVT, anti-PPARg (NR concentration 270 nM, RXRa partner concentration 90 nM)
Summary of the method: as §1

[13] = tested on: PPARg DBDmut:RXRa IVT, anti-PPARg (DBD mutation: PPARg1 K132A/R137A, NR concentration 270 nM, RXRa partner concentration 90 nM)
Summary of the method: as §1

[14] = tested on: PPARg DBDmut IVT, anti-PPARg (DBD mutation: PPARg1 K132A/R137A, NR concentration 270 nM)
Summary of the method: as §1

[15] = tested on: PPARg homodimer (NR concentration 180 nM)
Summary of the method: as §1

[16] = tested on: PXR:RXRa (NR concentration 270 nM, RXRa partner concentration 90 nM)
Summary of the method: as §1

[17] = tested on: PXR homodimer (NR concentration 270 nM)
Summary of the method: as §1

[18] = tested on: RARa:RXR (NR concentration 270 nM, RXRa partner concentration 90 nM)
Summary of the method: as §1

[19] = tested on: RARa homodimer (NR concentration 270 nM)
Summary of the method: as §1

[20] = tested on: RARb:RXRa (NR concentration 270 nM, RXRa partner concentration 90 nM)
Summary of the method: as §1

| Sequence | PBM binding z-score [1] | PBM binding z-score [2] | PBM binding z-score [3] | PBM binding z-score [4] | PBM binding z-score [5] | PBM binding z-score [6] | PBM binding z-score [7] | PBM binding z-score [8] | PBM binding z-score [9] | PBM binding z-score [10] | PBM binding z-score [11] | PBM binding z-score [12] | PBM binding z-score [13] | PBM binding z-score [14] | PBM binding z-score [15] | PBM binding z-score [16] | PBM binding z-score [17] | PBM binding z-score [18] | PBM binding z-score [19] | PBM binding z-score [20] |
| --- | --- | --- | --- | --- | --- | --- | --- | --- | --- | --- | --- | --- | --- | --- | --- | --- | --- | --- | --- | --- |
| CCGACTGGGCCACGAAAGGTCATTGATTCAGTGA | 3.33 | 4.99 | 3.8 | 4.13 | -0.0773 | 4.31 | 3.41 | 4.06 | 1.52 | 3.16 | 4.66 | 4.28 | -0.928 | -1.23 | 2.39 | 5.17 | 0.941 | 4.89 | 0.265 | 3.79 |
| CGAACTAGGTCAGAACAGGACCGTGAAGGATGAT | 0.998 | 0.352 | -0.566 | 0.148 | -0.568 | 2.94 | 5.07 | 4.33 | 1.63 | 3.44 | 7.33 | 7.06 | 2.11 | 0.843 | 0.797 | 0.0175 | -0.758 | 0.594 | -0.383 | 2.73 |
| TCATATAGGTAAATGGTAGGTGAAAGTCCGATCT | 1.34 | 1.54 | 0.813 | 1.26 | 0.456 | 1.8 | 1.39 | 3.17 | 3.85 | 3.74 | 4.03 | 3.04 | 0.629 | 0.943 | 1.37 | 0.974 | 0.669 | 1.43 | 1.61 | 0.698 |
| CCTGCTAGGTCATGGTCAGATAATCTACAGTATG | 3.8 | 2.5 | 0.343 | 1.93 | 0.146 | 3.64 | 2.85 | 2.71 | 0.675 | 1.95 | 4.17 | 3.84 | 0.574 | 0.147 | 1.88 | 1.35 | -0.264 | 2.59 | 0.0727 | 3.92 |
| TCATGTAGGTAAAAGGTGAAAGTCGGTGTGGTAA | 1.69 | 1.64 | 0.309 | 1.98 | 0.274 | 5.78 | 9.58 | 8.82 | 8.8 | 9.11 | 5.39 | 5.6 | 0.711 | 0.765 | 2.48 | 1.67 | 0.518 | 2.72 | 1.33 | 1.81 |
| CCCACTGGGCCAAGGTCATTGATCAGTCAAAGCA | 3.13 | 2.95 | 1.44 | 2.57 | -0.562 | 3.8 | 4.07 | 4.12 | 1.57 | 3.3 | 2.96 | 4.5 | -0.866 | -1.7 | 1.75 | 3.5 | 1.12 | 3.45 | -0.0237 | 3.08 |
| CCTAGATGGTCAAGGTCACACACGCTATAGGTAC | 4.6 | 3.62 | 2.05 | 3.69 | 0.665 | 4.2 | 3.13 | 3.56 | 1.34 | 2.46 | 1.66 | 3.08 | 1.08 | 0.88 | 3.58 | 4.21 | 2.09 | 4.57 | 2.52 | 4.29 |
| CCTAGTTGGTCAGGAGGTTACACACCGGATATGA | 0.491 | 0.633 | 0.538 | 1.02 | 0.258 | 1.5 | 1.14 | 1.4 | 0.448 | 1.07 | 0.814 | 1.65 | 0.504 | 0.527 | 1.84 | 0.862 | 0.653 | 1.38 | 0.725 | 1.47 |
| GGAACGATGGCATTCGAGTTGATAGCATGGCGAT | -0.471 | -0.604 | -0.706 | -0.979 | -1.12 | -0.689 | 0.643 | -0.465 | -0.325 | -0.434 | -0.377 | -0.247 | -0.636 | -0.427 | -0.633 | -0.0726 | -0.789 | -0.647 | -0.81 | -0.501 |
| ATCTCTAGGTAAAGATAGTTCAGTGAGTGCAAAT | -0.0159 | 4.06 | 1.22 | 0.833 | 0.569 | 0.673 | 0.242 | 0.661 | 0.182 | 0.714 | 2.29 | 1.9 | 0.931 | 0.67 | 0.928 | 3.93 | 11.4 | 0.596 | 0.987 | 0.924 |
| GGAACGAGGGCAAAGTTGATCGCATCTGTCGACG | 1.11 | 0.829 | -0.561 | 0.545 | -0.311 | 3.82 | 6.68 | 6.95 | 5.94 | 7.29 | 3.98 | 4.13 | -0.0459 | -0.518 | 0.458 | 0.924 | 0.152 | 1.42 | -0.502 | 2.32 |
| GCGACTGGGGCAAAGCAGGTTACCACAAGGTTGG | 0.61 | -0.0445 | -0.447 | 0.204 | -1.07 | 1.14 | 1.35 | 1.34 | -0.386 | 0.797 | 4.37 | 3.9 | -0.49 | -1.47 | 0.0526 | 0.473 | -0.466 | 0.796 | -0.331 | 0.888 |
| TCTAGTTGATCACGGAGGTCACACACGACGGGTA | 2.88 | 3.08 | 1.8 | 3.27 | 0.399 | 3.76 | 2.09 | 3.19 | 3.41 | 2.99 | 1.39 | 2.26 | 0.727 | 1.1 | 2.02 | 4.29 | 1.44 | 4.94 | 0.922 | 3.24 |
| AATACAGGGTCATCGTAGGCCAGTGTACGCACAG | 6.9 | 6.17 | 2.35 | 4.64 | 1.16 | 5.62 | 6.48 | 5.88 | 3.01 | 4.66 | 2.67 | 4.1 | 1.31 | 0.904 | 2.51 | 4.95 | 0.408 | 5.01 | 1 | 4.35 |
